Screening data: PubChem, Buhrlage Lab, Dana-Farber Cancer Institute and Novartis Institutes for BioMedical Research (Cambridge, Mass)
Sampled rows, rich in hits. Any-hit rate of the full collection: about 13%.
USP17 inh – inhibitors of human USP17 deubiquitinase; AID 1645855; 6.5% of 47,000 active; purified USP17, Ub-rhodamine cleavage fluorescence, 3 h; A8MUK1; inhibition, % at 50 µM
USP30 inh – blocks human USP30 ubiquitin-rhodamine cleavage; Q70CQ3; purified USP30, Ub-rhodamine cleavage fluorescence; inhibition, % at 25 µM; 5.3% of 47,000 active; AID 1645860
USP8 inh – inhibitors of human USP8 deubiquitinase; P40818; purified USP8, Ub-rhodamine cleavage fluorescence, 30 min; inhibition, % at 20 µM; 4.2% of 47,000 active; AID 1645853
USP28 block – inhibitors of human USP28 deubiquitinase; Q96RU2; purified USP28, Ub-rhodamine cleavage fluorescence, 30 min; inhibition, % at 25 µM; 3% of 47,000 active; AID 1645857
OTUD3 inh – inhibitors of human OTUD3 deubiquitinase; purified OTUD3, Ub-rhodamine fluorescence, 2 h; inhibition, % at 25 µM; 0.7% of 47,000 active; AID 1645858
USP10 inh – blocks human USP10 ubiquitin-rhodamine cleavage; Q14694; purified USP10, Ub-rhodamine fluorescence, 60 min; inhibition, % at 20 µM; 1.1% of 47,000 active; AID 1645856
* marks the source's active call; other numbers are inactive results; i = inactive; · = not tested or not shown. Cut-off read from the data, not from the text of the source: active = inhibition above about 30%; inactive = the rest.

SMILES | USP17 inh | USP30 inh | USP8 inh | USP28 block | OTUD3 inh | USP10 inh
COc1ccc(-c2c[n+](Cc3ccc([N+](=O)[O-])cc3)c3n2CCC3)cc1 | -25.0 | 18.7 | 0.0 | 20.3 | 14.2 | -1.2
COc1ccc(-c2nc(-c3ccc4oc(C)nc4c3)no2)c(OC)c1 | -3.7 | -11.5 | -1.2 | -14.3 | -4.8 | -0.4
CCc1nn2c(CNC(=O)c3cccnc3)c(-c3ccccc3)nc2s1 | -3.8 | -1.2 | 0.3 | -9.0 | -2.2 | -1.0
CCOC(=O)c1noc2nc(C)n(Cc3nc(-c4ccc(OC)cc4)oc3C)c(=O)c12 | 0.0 | -3.1 | -6.9 | -1.3 | 0.8 | -3.1
COc1ccc(-c2cc(C(=O)N3CCCC3c3cc(C)no3)no2)cc1 (centres undefined) | 0.0 | 9.6 | 1.2 | 2.9 | -0.3 | -0.5
Cc1ccc2c(c1)N(Cc1nc(-c3ccc(F)cc3)no1)C(=O)CO2 | -12.2 | -25.5 | -7.9 | 51.1* | -0.9 | -1.2
c1cncc(-c2n[nH]c(C3CCCNC3)n2)c1 (centres undefined) | 7.9 | 9.6 | 10.3 | 4.2 | 6.5 | 3.9
c1ccc(-c2cc(Nc3c4c(nc5ccccc35)CCCC4)n[nH]2)cc1 | 43.5* | -45.1 | 1.9 | -13.9 | -16.8 | -2.4
CC(CCc1ccc(O)cc1)NC(=O)Nc1ccc(Cl)cc1 (centres undefined) | -0.1 | 8.7 | 15.2 | 4.7 | -1.6 | 6.8
CCC(C)C1C(=O)N2NCCCC2C(=O)N2NCCCC2C(=O)N(C)C(Cc2ccccc2)C(=O)N2CCCC2C(=O)NC(Cc2ccccc2)C(=O)N1O (centres undefined) | 6.2 | 26.1 | 0.2 | 16.8 | 14.3 | 1.3
Cc1ccc(NC(=O)Cc2nnc3c(-c4nc(C5CC5)no4)cccn23)cc1F | 9.6 | -21.5 | 93.4* | -9.2 | 7.5 | 53.8*
O=C1COc2ccc(C(=O)COC(=O)C3(c4ccc(F)cc4)CCCC3)cc2N1 | 8.5 | 10.8 | 5.9 | 3.3 | 1.8 | 5.5
COc1ccc(-c2c(-c3ccc(OCCN4CCOCC4)cc3O)n[nH]c2C)cc1OC | 0.9 | -23.5 | 54.6* | -16.4 | -3.4 | -1.7
COc1ccc(-c2nc(-c3nnn(Cc4ccc(F)cc4)c3C)no2)c(OC)c1 | 33.8* | 66.1* | 59.6* | 39.8* | 27.1 | 10.8
COc1ccc(NC(=O)c2ccc(C)cc2)cc1 | 44.8* | 30.7* | -0.1 | 25.2 | 4.4 | 5.5
O=C(COC(=O)c1cc2ccccc2cc1O)NCCc1ccccc1 | 0.3 | -0.8 | 42.2* | 16.5 | 8.1 | 14.6
Cc1nnc(-c2cc(S(=O)(=O)N3CCN(c4ccccc4F)CC3)c[nH]2)o1 | 6.1 | 9.0 | 15.9 | 13.0 | 8.0 | 8.5
COc1ccc(C)cc1NC(=O)C(NS(=O)(=O)c1ccc2c(c1)CCN2C(C)=O)C(C)C (centres undefined) | 26.9 | 54.4* | 19.3 | 13.3 | 10.9 | -3.3
Cc1ccc2c(c1)CCCN2C(=O)c1c(C)nn(-c2ccccc2)c1C | -27.4 | -126.2 | -25.9 | -20.2 | -18.0 | -3.4
O=c1c2cc(Cl)ccc2ncn1Cc1csc(-c2ccccc2)n1 | 21.8 | 43.6* | 28.0 | 15.8 | 20.4 | 12.4
N#Cc1ccc(NC(=O)Nc2ccc(OCc3ccccc3)cc2)cc1 | 34.5* | 17.3 | 22.4 | 10.2 | 2.0 | 6.7
O=C(NC1CCCCC1)c1cccc(S(=O)(=O)N2CC(c3ccccc3)CC2=O)c1 (centres undefined) | 14.5 | 30.9* | 14.1 | 28.8 | 23.1 | 2.1
COc1ccc(-n2c(C)cc(C(=O)CSc3nncn3-c3ccccc3OC)c2C)cc1 | 33.6* | 1.5 | 9.6 | 30.5* | -6.5 | 2.4
COc1ccc(-c2nc3ccccc3o2)cc1NC(=O)Cc1ccc(OC)c(OC)c1 | -48.5 | -63.5 | -10.0 | -24.5 | -88.7 | -9.1
CCOC(=O)c1noc2ncnc(NCc3cccc(OC)c3)c12 | · | -1.9 | 69.7* | 0.6 | 3.8 | 2.6
SMILES | USP17 inh | USP30 inh | USP8 inh | USP28 block | OTUD3 inh | USP10 inh
CNC(=O)c1cc2nc(N(C)C)n(-c3ccc(F)cc3)c2s1 | 70.8* | -2.9 | 89.2* | 45.5* | 2.7 | -4.8
COc1cc2nc(SCC(=O)c3ccc(F)cc3)n3nc(C)nc3c2cc1OC | -12.5 | -44.1 | -12.8 | -16.0 | -17.4 | -2.2
CC(Nc1ncnc2cc(-c3ccc(Cl)cc3)sc12)c1ccccn1 (centres undefined) | -18.8 | -0.4 | 57.3* | 6.8 | 2.7 | 14.1
COc1cccc(NC(=O)c2nc3c(s2)CCNCC3)c1 | 8.2 | 17.8 | -13.8 | 17.9 | 11.9 | -4.9
Cc1ccc(CNc2cc(-n3cccn3)ncn2)cc1 | 19.9 | -2.7 | 0.3 | 30.6* | -0.8 | 4.5
Cc1ccc2ccc3c(c2n1)OC(N)=C(C#N)C3c1ccncc1 (centres undefined) | 5.6 | -8.0 | 65.9* | -19.9 | -12.3 | -1.9
COc1ccc(C(=O)N(c2ccc(F)cc2)c2nc3ccccc3s2)cc1OC | 4.4 | 48.4* | -39.3 | 3.9 | 14.2 | 0.0
CCC(=O)N1CCc2c(C(=O)NCc3ccc(N4CCN(C)CC4)cc3)cccc21 | 8.3 | 28.3 | 8.6 | 18.1 | 13.1 | -2.3
N#Cc1cc(C(=O)c2ccc(Cl)cc2)c[nH]1 | 50.5* | 28.9 | -5.6 | 28.1 | 3.4 | -3.4
CCOC(=O)c1nc(Nc2ccc3c(c2)OCO3)c2ccccc2n1 | · | -18.0 | -20.4 | -14.3 | -13.2 | 2.4
Cc1nn(-c2ccccc2)c(C)c1C(=O)OCC(=O)Nc1cccc(Br)c1 | -15.4 | -6.4 | 3.5 | 81.0* | 5.4 | 7.4
O=C(C1CCN(c2nc3ccc(-c4cccnc4)nc3s2)CC1)N1CCCC1 | -1.8 | -2.2 | -4.0 | -4.2 | -2.3 | -1.2
O=C(NCc1ccc(F)cc1)c1cc(-n2cnnn2)ccc1Cl | 66.5* | 30.2* | 23.5 | 30.2* | 6.2 | 3.0
Cc1cc(C)n(-c2nnc(NCc3ccc(Cl)cc3)nn2)n1 | 27.2 | 25.3 | 45.2* | 19.0 | 13.3 | 2.3
COc1cccc(NC(=O)N2CCC3(CC2)C(=O)Nc2ccccc23)c1 | 0.0 | 3.6 | -40.0 | 1.3 | -2.5 | 2.2
Cc1ccc(C(=O)Nc2cnc(N3CCOCC3)nc2)cc1C | -3.6 | 5.1 | -4.7 | 40.4* | 0.4 | -5.8
O=c1cc(-c2ccc(F)cc2)oc2ccc(F)cc12 | 30.6* | -0.3 | 7.2 | -9.8 | -1.6 | 3.1
Cc1cccc(Oc2ncnc3oc(C)c(C)c23)c1 | 6.0 | 27.2 | 15.7 | -0.3 | 6.9 | 4.2
Cc1ccc2cc(-c3noc(C)n3)c(NC(C)c3ccccn3)nc2c1 (centres undefined) | -12.4 | -17.5 | 3.8 | -6.4 | -14.2 | 2.8
C[C@@]1(O)COC2(CCNCC2)C[C@H]1n1cnc2c(N)ncnc21 | -7.2 | 1.3 | -142.1 | -4.8 | 0.0 | 0.2
CCOC(=O)c1sc(NC(=O)c2cc(-c3ccc(Cl)cc3)nc3ccccc23)nc1C | -10.5 | -24.0 | -35.6 | -2.6 | 0.4 | 9.9
